# Screening results as filed in PubChem.
# Hits are enriched below; roughly 1.2% of the tested compounds scored in any of these assays.
# LANA DNA inh: blocks KSHV LANA C-terminal domain binding to DNA. MBP-C-LANA/FAM-LBS DNA binding, fluorescence polarization. inhibition, % at 9 µM. 0.078% of 340,000 active. AID 504423;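 active = highest replicate inhibition at or above 60% at 9 µM, even if other replicates fall short; inactive = all replicates below 60% inhibition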;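 note: 0% = neutral control wells and 100% = 4 µM acridine orange control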
# E coli Lon inh: E. coli protease La inhibition | P0A9M0 | purified E. coli Lon protease, fluorescence polarization | inhibition, % at 7.94 µM | 0.42% of 360,000 active; in the data active = inhibition above about 13%, passing the limit was not always enough;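 note: 0% = enzyme with probe and DMSO and 100% = no enzyme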
# BCLXL inh: inhibitors of human Bcl-xL. Q07817. GST-Bcl-xL / FITC-Bim BH3 peptide fluorescence polarization. inhibition, % at 10.9 µM. 0.7% of 320,000 active;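 active = inhibition above the mean of all tested compounds plus 3 SD, cutoff set per campaign, cut at about 30% in these data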;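 note: 0% = DMSO wells and 100% = unlabeled Bim-BH3 peptide competitor; inhibitors lower millipolarization by displacing the labeled peptide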
# GLD-1 TGE inh: GLD-1-TGE RNA interaction inhibition (C. elegans); purified GLD-1 + fluorescein TGE RNA, fluorescence polarization; inhibition, % at 5.96 µM; 0.44% of 320,000 active;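 active = percent inhibition above a per-plate cutoff, the plate mean of test compounds plus 3 SD, cut at about 30% in these data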;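 note: 0% = DMSO wells with GLD-1 and probe and 100% = wells lacking GLD-1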
# MEX-5 binding: C. elegans MEX-5 TCR-2 RNA binding activity | Q9XUB2 | MEX-5/FITC-TCR2 RNA binding, fluorescence polarization; hits give low values | activity score (negative = inhibition of binding), % at 10 µM | 0.38% of 300,000 active | AID 1832;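 active = inhibition past about -25% in most replicates, and total fluorescence under double the plate's negative control median, limit read from the data; inconclusive = replicates evenly split on the limit, or fluorescence at least double controls; inactive = too little inhibition in most replicates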;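 note: 0% = DMSO and -100% = 5 µM competing unlabeled TCR2 RNA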
# Keap1 Nrf2 FP: Keap1-Nrf2 (human) interaction inhibition; Q14145; Keap1 Kelch-Nrf2 peptide fluorescence polarization, 1536-well; inhibition, % at 9.4 µM; 0.15% of 340,000 active; AID 504523; in the data active = inhibition above about 12%; inconclusive = no clear call, values can overlap the other calls; inactive = below about 7.3%;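 note: human Keap1 Kelch domain with fluorescein labeled Nrf2 9mer peptide probe; 0% = neutral control wells and 100% = peptide positive control; higher means more block of Keap1 binding to Nrf2 peptide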
# eLon confirm: E. coli Lon inhibition confirmation; shares compounds with E coli Lon inh; purified E. coli Lon, fluorescence polarization; inhibition, % at 7.94 µM; 31% of 1,400 active; in the data active = inhibition above about 16%;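 note: 0% = enzyme with probe and DMSO and 100% = no enzyme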
# The depositor's hits bear a star; ? = inconclusive; . = no result shown.
SMILES,LANA DNA inh,E coli Lon inh,BCLXL inh,GLD-1 TGE inh,MEX-5 binding,Keap1 Nrf2 FP,eLon confirm
COc1ccc(C(=O)N2CCC(O)(c3ccc(Cl)cc3)CC2)cc1OC,-0.5,3.9,9.1,1.5,0.3,-4.1,.
O=C(Cn1sc2ccccc2c1=O)NC12CC3CC(CC(C3)C1)C2,0.8,16.1*,21.6,1.1,2.4,-1.3,5.4
O=C(CN(Cc1ccco1)S(=O)(=O)c1cccs1)Nc1ccccc1C(F)(F)F,0.7,17.3*,8.1,-1.5,1.5,-7.5,-0.7
Cc1c(NC(=O)[C@@H](NC(=O)c2ccc(Cl)c([N+](=O)[O-])c2)C(C)C)c(=O)n(-c2ccccc2)n1C,0.8,2.4,.,1.9,.,2.1,.
Cc1ccc(S(=O)(=O)N2CN(Cc3ccco3)c3nc4ccccc4nc32)cc1,2.0,2.8,17.1,21.9,2.0,-8.2,.
O=C(CC1C=CCC1)Nc1ccccc1 (stereo not given),0.2,50.0*,.,.,.,-2.8,-1.4
CC1(C)CC(=O)C=C(c2ccccc2-c2ccc(S(C)(=O)=O)cc2)C1=O,.,-1.9,.,.,.,.,.
O=C1CCC(C(=O)N2CCCC(C(=O)c3ccc4ccccc4c3)C2)=NN1 (stereo not given),0.7,13.3*,3.7,2.4,3.9,-1.3,-7.2
COC(=O)c1ccc(-n2c(C)ccc2-c2ccccc2)cc1,-1.9,0.1,-3.7,-3.0,-0.4,-3.3,.
COC(=O)C1=C(C)NC2=C(C(=O)CCC2)C1c1ccc(-c2ccsc2C(=O)OC)o1 (stereo not given),.,18.5*,5.5,0.1,-0.8,-0.5,-27.2
Cc1ccc(S(=O)(=O)N2CCn3cccc3C2C)cc1 (stereo not given),0.2,20.6*,10.8,6.7,.,-10.9,-5.2
CC1(C)CC(=O)C2=C(C1)OC1=C(C(=O)CC(C)(C)C1)C2c1ccc(O)cc1O,0.8,65.1*,174.5*,128.3*,?,-16.0,95.8*
COc1ccc(C2Nc3ccccc3NC3=C2C(=O)CC(C)(C)C3)cc1OC (stereo not given),2.7,-2.6,3.9,3.5,-3.0,-0.9,.
O=S(=O)(c1ccccc1)N1CCN(Cc2ccccc2)CC1,1.8,-14.1,1.7,2.2,0.3,3.8,.
Cc1ccc(S(=O)(=O)N2C[C@H]3C(=O)C[C@@H](c4ccc(Cl)cc4)N(S(=O)(=O)c4ccccc4C)[C@H]3C[C@H]2c2ccccc2)cc1,.,-9.2,.,.,.,.,.
CCNC(=O)C1(C)CCN(C(=O)c2ccc3c(c2)OCO3)C1 (stereo not given),.,-7.0,.,.,.,.,.
Cc1cc2cc(CNC(=O)Nc3ccc(Cl)c(Cl)c3)ccc2n1C,2.3,22.6*,7.0,14.7,1.0,1.2,13.1
COc1ccccc1Nc1cc(C)nc(Nc2ccccc2OC)n1,-0.3,9.4,.,.,.,-0.5,.
N#Cc1ccccc1NC(=O)COC(=O)c1ccc(F)cc1F,-1.0,16.5*,2.4,-0.6,0.9,-0.7,-3.7
COc1ccc2c3c(cccc13)N(C)N=C2C,10.6,36.7*,97.3*,42.1*,-9.4,7.2,21.0*
O=C(NNC(=O)c1ccc(O)c(Cl)c1)c1cccc(S(=O)(=O)N2CCOCC2)c1,-1.0,-11.3,0.4,-10.5,-3.2,-3.9,.
COc1ccccc1-c1noc2ncnc(Nc3ccc4c(c3)OCO4)c12,-1.1,-4.0,2.7,5.4,-1.1,0.2,.
O=C1C(Br)=Cc2cccc3cccc1c23,2.1,67.7*,116.1*,83.2*,-9.9,-0.8,56.6*
C=CS(=O)(=O)c1c2cc(OC)ccc2nc2ccc(OC)cc12,1.2,15.9,.,.,.,-5.1,.
O=c1[nH]nc(-c2ccc(F)cc2)cc1Cc1ccccc1,-1.4,31.5*,3.4,8.7,-2.3,4.0,1.3
NC(=O)c1cc2c3ccccc3ccn2c1-c1ccccc1,10.7,25.3*,50.4*,50.7*,-8.9,5.9,18.2*
Cn1c2ccccc2c(=O)c2ccc(NCCc3cccs3)cc21,1.4,91.6*,.,79.2*,.,-2.8,22.6*
